Most compounds without a hit are left out; they make up all but 2.3% or so of the library.
Nrf2 ARE act: qHTS of Nrf2 Activators; AID 624171, 2012; Potency, µM (doses to about 46.1 µM), hits mostly activators; AREc32 ARE-luciferase reporter (MCF7-derived line), luminescence, 24 h; hit rate 0.31% among 410,000; further: nearly all actives have a fitted effect of over 65% in size
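ARE-driven firefly luciferase activity in AREc32 cells measured after a 24 hr compound exposure at 37 deg C, using Steady-Glo reagent and a 30 min room-temperature hold.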
Nrf2 block: Nrf2 qHTS screen for inhibitors | A549 ARE-Fluc reporter, luciferase luminescence, 18-24 h | Potency, µM (series often up to 46 µM), usual class: inhibitors | hit rate 2.1% among 360,000 | AID 504444, 2011; further: nearly all actives have a fitted effect of over 60% in size
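Quantitative HTS in A549 cells stably bearing an antioxidant response element-firefly luciferase construct. Inhibition of Nrf2-driven transcription was scored by luminescence after 18-24 h of compound exposure at 37 °C.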
A549 viability: Nrf2 qHTS screen for inhibitors: counterscreen for cytotoxicity; A549 ARE-Fluc cells, CellTiter-Fluor viability, 18-24 h; Potency, µM (series often up to 46 µM), usual class: inhibitors; hit rate 0.16% among 390,000
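A549 ARE-Fluc cells in 5% FBS OPTI-MEM, 5000 cells/well, rested 2 h then exposed to compounds in concentration-response for 18-24 h at 37 °C. Viability by CellTiter-Fluor fluorescence (Ex 405/Em 525) after 30 min; luciferase luminescence (BugLite, 15 min, RT) read afterwards.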
IL2 activator: qHTS of IL-2 Activators. activation, % (series mostly up to about 46 µM). hit rate 0.065% among 360,000. IL-2 activation reporter assay, cell-based qHTS; stimulated with anti-CD3/CD4/CD28 beads; in transgenic mouse T cells; in the data active means activation above about 50%; inconclusive means mostly about 30% to 49%
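Quantitative HTS in unstimulated transgenic mouse T cells, with memory T cells as non-tolerant control and PMA/ionomycin as tolerance-bypass control. Compound pretreatment lasted 60 minutes before 18 h bead stimulation; EGFP/DsRed fluorescence read.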
Of the large screens only hits and unclear results are named; the others gave an inactive call. Unless noted, the call rests on the fitted dose curve; in most records, active means well fitted curve in the direction sought with a large enough effect; inconclusive means small, poorly fitted or top-dose-only effect, or another doubt; inactive means no such curve, though single readings can be large; an effect the other way counts as inactive or inconclusive.

CS(=O)(=O)c1ccc(Cl)c(NC(=O)COC(=O)c2ccc(F)cc2Cl)c1	Nrf2 block 12µM
CS(=O)(=O)Nc1ccccc1C(=O)Nc1cccc(Cl)c1	Nrf2 block inconclusive
CCC(=O)Nc1cc(OC)c(NC(=O)c2ccccc2)cc1OC	none
c1ccc(CCNc2nc(-c3ccccn3)nc3ccccc23)cc1	Nrf2 block 10µM, A549 viability inconclusive
C[C@H](CO)N1C[C@H](C)[C@@H](CN(C)CC2CCCCC2)Oc2c(NC(=O)Cc3ccccc3)cccc2C1=O	Nrf2 block 23µM
COc1ccc(-c2n[nH]c(C(F)(F)F)c2-c2cc3ccccc3o2)c(O)c1	Nrf2 block 16.4µM, A549 viability 16.4µM
COC(=O)c1cc(-c2ccccc2)sc1N	Nrf2 ARE act 15.8µM, Nrf2 block inconclusive
CCc1ccccc1NC(=O)c1cn(C)c(=O)c2ccccc12	none (no result: IL2 activator)
CN(C)CCN(Cc1ccccc1)S(=O)(=O)c1ccc2[nH]c(=O)ccc2c1	none (no result: Nrf2 block, IL2 activator)
O=C1c2ccccc2CCCC12N=NCC2c1cccc2ccccc12 (configuration not stated)	Nrf2 block 16.4µM
CC1(C)O[C@@H]2C[C@H]3[C@@H]4C[C@H](F)C5=CC(=O)C=C[C@]5(C)[C@@]4(F)[C@@H](O)C[C@]3(C)[C@]2(C(=O)CO)O1	Nrf2 block inconclusive
Cc1ccccc1N(C)C(=O)c1noc2c1COc1ccccc1-2	Nrf2 block inconclusive (no result: IL2 activator)
COc1ccc(Nc2nc3c(S(=O)(=O)c4ccccc4)nnn3c3ccc(Cl)cc23)cc1	Nrf2 block inconclusive, A549 viability inconclusive (no result: IL2 activator)
Cc1cc2n(n1)CCC(=O)N2Cc1ccc(C(=O)Nc2cc(Cl)ccc2C)cc1	none (no result: IL2 activator)
COc1ccc(-c2c3c(cc(C)[n+]2[O-])oc2ccc(OC)cc23)cc1	Nrf2 block inconclusive, A549 viability inconclusive
Cn1cc(S(=O)(=O)N2CCCCCC2)cc1C(=O)N1CCN(c2ccccc2F)CC1	none (no result: Nrf2 block, IL2 activator)
Cc1cc(C)c(C)c(S(=O)(=O)N2CCN(C(=O)c3ccccc3OCc3c(C)noc3C)CC2)c1C	Nrf2 block 18µM
CCCCCc1ccc(OCCCC[n+]2ccc(C)cc2)c(CCCCC)c1	Nrf2 block 10µM
COc1cccc(/C=C2\SC(=O)N(CC(=O)NC3CCS(=O)(=O)C3)C2=O)c1 (configuration not stated)	none
CC(=O)N1c2ccc(S(=O)(=O)NCC3CCC(C(=O)N4CC(C)CC(C)C4)CC3)cc2CC1C (configuration not stated)	Nrf2 block 16.4µM
COc1ccc(CCNC(=O)COc2ccc(S(=O)(=O)NCC(C)C)cc2Cl)cc1OC	Nrf2 block 20.6µM
Cc1ccccc1-c1noc(N)c1C#N	Nrf2 ARE act 18µM
COc1ccc(CNC(=O)c2sc3nc[nH]c(=O)c3c2C)cc1	none (no result: Nrf2 block, IL2 activator)
Cn1c(=O)c([N+](=O)[O-])c(Cl)c2ccccc21	Nrf2 block inconclusive, A549 viability 20.6µM
CC(=O)c1c(C)[nH]c(C(=O)CN2CCN(S(=O)(=O)c3ccccc3F)CC2)c1C	Nrf2 block 26µM
CCC(=O)/C=C1/Sc2ccc(OC)cc2N1CCO	none
CC(C)Oc1ccc(CNC(=O)c2ccc(CS(=O)c3cccc(Cl)c3)o2)cc1 (configuration not stated)	Nrf2 block inconclusive (no result: IL2 activator)
Cc1cccn2cc(CNS(=O)(=O)c3ccc4ccccc4c3)nc12	Nrf2 block 13µM
COc1ccc(Oc2c(Cl)cnn(-c3ccc(F)cc3)c2=O)cc1	Nrf2 ARE act inconclusive (no result: Nrf2 block)
O=C(Nc1ccn(Cc2c(F)c(F)cc(F)c2F)n1)c1ccc(COc2ccccc2Cl)cc1	Nrf2 block 21µM
CC1(C)Cc2c(C#N)c(SCC(=O)c3ccccc3)nc(N3CCOCC3)c2CS1	Nrf2 block 16.4µM
Cc1cc2c(s1)c1cnn(Cc3ccc4ccccc4c3)c(=O)c1n2C	none (no result: Nrf2 ARE act, IL2 activator)
Cc1ccc(NC(=O)CSC2=C(C#N)C(c3ccc4c(c3)OCO4)C3=C(CCCC3=O)N2)c(C)c1 (configuration not stated)	Nrf2 block 12µM (no result: A549 viability)
COc1cccc2c1C(=O)c1c(O)c3c(c(O)c1C2=O)C[C@@](O)(C(=O)CO)C[C@@H]3O[C@H]1C[C@H](N)[C@@H](O)[C@H](C)O1	Nrf2 block 3.3µM, A549 viability inconclusive
COc1ccc(NC(=O)Nc2cc(F)ccc2C)cc1	Nrf2 block 20.6µM
Cc1ccc(O)c(NC(=O)COCc2cc(-c3ccco3)on2)c1	Nrf2 ARE act inconclusive (no result: IL2 activator)
Cc1cccc(NC(=O)c2sc3nc4c(cc3c2N)CN(C(C)C)CC4)c1	Nrf2 block 16µM (no result: IL2 activator)
COc1ccc(CNC(=O)C2(c3cccs3)CCOCC2)cc1	none (no result: Nrf2 block, IL2 activator)
O=C(CSc1nnc(-c2ccc(Br)cc2)n1C1CCCCC1)N1CCCC1	none
C=CCOC(=O)c1sc(NC(=O)c2ccco2)nc1C	Nrf2 ARE act 5µM, Nrf2 block inconclusive (no result: A549 viability)
CCc1ccc(/C=C/c2c[nH]c3ccccc23)[n+](CC)c1	Nrf2 block 6.5µM, A549 viability inconclusive
Cc1ccnc(Nc2nc(-c3c(C)nc4sccn34)cs2)c1	Nrf2 block 21µM
Cc1ccccc1OCC(=O)N(Cc1ccc(N(C)C)cc1)CC1CCCO1 (configuration not stated)	none (no result: IL2 activator)
Cc1cc(-c2nc3cccnc3s2)ccc1NS(=O)(=O)c1ccc2c(c1)OCCO2	Nrf2 block inconclusive
COC(=O)c1ccc(-c2ccc(OC)c(C3C4C=CCC(C)C4C(=O)N3Cc3ccccc3)c2)cc1 (configuration not stated)	none (no result: Nrf2 ARE act, IL2 activator)
COc1ccc2ncnc(NCC3CCCO3)c2c1-c1ccc2c(c1)OCO2 (configuration not stated)	Nrf2 block inconclusive (no result: Nrf2 ARE act, IL2 activator)
O=C(Nc1ccc(F)cc1)c1cc(S(=O)(=O)Nc2ccc(F)cc2)cs1	Nrf2 block 18µM, A549 viability inconclusive
Cc1ccc(SCc2cc(=O)[nH]c(/N=C(\N)Nc3ccccc3Sc3ccccc3)n2)cc1	none
CCOC(=O)N1CCC(NC(=O)c2ccc3c(c2)N=C(CC)c2cc(C)ccc2S3)CC1	Nrf2 block 23µM
COc1cccc(-n2nnnc2SCC(=O)Nc2nc3c(s2)CCCC3)c1	none
COC(=O)c1scc(-c2ccc(C)cc2)c1S(=O)(=O)N1CCN(c2ccc(C(C)=O)cc2)CC1	none (no result: IL2 activator)
O=C(Nc1cccc(Br)c1)c1cccc(OC(=S)N2CCOCC2)c1	Nrf2 block 16.4µM
COc1cc(/C=C2\SC(=O)N(c3ccc(Cl)cc3)C2=O)cc([N+](=O)[O-])c1O	Nrf2 block inconclusive, A549 viability 16µM
CN(CC(=O)Nc1cccc(S(=O)(=O)N2CCOCC2)c1)CC(=O)Nc1ccc(Cl)c(C(F)(F)F)c1	Nrf2 block 21µM, A549 viability inconclusive
CN(C)c1ccc(CNS(=O)(=O)c2csc(C(N)=O)c2)cc1	Nrf2 block inconclusive
CCCCC(=O)Nc1ccc(C(=O)Nc2ccc(OC)cc2[N+](=O)[O-])cc1	Nrf2 block 21µM, A549 viability inconclusive, IL2 activator inconclusive

Screening data: PubChem BioAssay, National Center for Advancing Translational Sciences (NCATS)
